# Measured values published in PubChem BioAssay AID1159580 (chemical genetic matrix, 2015).
# Out of some 5,500 compounds screened, about 2,000 (36%) were called active. Not shown: some 18% with an inconclusive outcome. The list shows a part of the results. Unmarked numbers belong to inactive results. No stated cut-off is given here; in the data, active means normalized growth mostly below about 0.91 (no sharp cut-off); inconclusive means no clear call, values can overlap the other calls; inactive means mostly above about 0.92.
# Test: chemical genetic growth profiling, strain panel (AID 1159580);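 further: tested at 20 µM; growth read once vehicle control cultures reached saturation at 30 °C; 1 = growth at the plate median or of vehicle wells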
# Conditions: growth OD
structure (smiles),measurement,setting,value
COc1cc2c(cc1OC)[C@@H]1C(=O)c3ccc4c(c3O[C@@H]1CO2)CC(C(C)C)O4 (stereo partly drawn),normalized growth,"S. cerevisiae deletion strains, locus YKL009W, strain mrt4, stronger effect = lower value",1.01
same,normalized growth,"S. cerevisiae deletion strains, locus YKL068W, stronger effect = lower value",0.999
same,normalized growth,"S. cerevisiae deletion strains, locus YKL085W, strain MDH1 (second series), stronger effect = lower value",0.999
same,normalized growth,"S. cerevisiae deletion strains, locus YKL085W, strain MDH1, stronger effect = lower value",0.999
same,normalized growth,"S. cerevisiae deletion strains, locus YKL160W, strain elf1, stronger effect = lower value",0.978
same,normalized growth,"S. cerevisiae deletion strains, locus YKL190W, strain CNB1, stronger effect = lower value",0.998
same,normalized growth,"S. cerevisiae deletion strains, locus YKR001C, strain vps1, stronger effect = lower value",0.849 (active)
same,normalized growth,"S. cerevisiae deletion strains, locus YKR026C, strain gcn3, stronger effect = lower value",0.991
same,normalized growth,"S. cerevisiae deletion strains, locus YKR091W, strain srl3, stronger effect = lower value",0.997
same,normalized growth,"S. cerevisiae deletion strains, locus YLL001W, strain dnm1, stronger effect = lower value",0.943
same,normalized growth,"S. cerevisiae deletion strains, locus YLL026W, stronger effect = lower value",0.98
same,normalized growth,"S. cerevisiae deletion strains, locus YLL041C, strain sdh2, stronger effect = lower value",1
same,normalized growth,"S. cerevisiae deletion strains, locus YLR027C, strain aat2, stronger effect = lower value",0.935
same,normalized growth,"S. cerevisiae deletion strains, locus YLR039C, strain RIC1, stronger effect = lower value",0.849
same,normalized growth,"S. cerevisiae deletion strains, locus YLR058C, strain SHM2, stronger effect = lower value",0.987
same,normalized growth,"S. cerevisiae deletion strains, locus YLR102C, strain apc9, stronger effect = lower value",1.01
same,normalized growth,"S. cerevisiae deletion strains, locus YLR113W, strain HOG1, stronger effect = lower value",1.02
same,normalized growth,"S. cerevisiae deletion strains, locus YLR221C, strain rsa3, stronger effect = lower value",0.966
same,normalized growth,"S. cerevisiae deletion strains, locus YLR258W, strain gsy2, stronger effect = lower value",0.985
same,normalized growth,"S. cerevisiae deletion strains, locus YLR262C, strain YPT6 (second series), stronger effect = lower value",0.897
same,normalized growth,"S. cerevisiae deletion strains, locus YLR262C, strain YPT6, stronger effect = lower value",0.822
same,normalized growth,"S. cerevisiae deletion strains, locus YLR268W, strain sec22, stronger effect = lower value",0.976
same,normalized growth,"S. cerevisiae deletion strains, locus YLR320W, strain mms22, stronger effect = lower value",0.923
same,normalized growth,"S. cerevisiae deletion strains, locus YLR330W, strain CHS5, stronger effect = lower value",1
same,normalized growth,"S. cerevisiae deletion strains, locus YLR342W, strain FKS1 (second series), stronger effect = lower value",0.999
same,normalized growth,"S. cerevisiae deletion strains, locus YLR342W, strain FKS1, stronger effect = lower value",0.975
same,normalized growth,"S. cerevisiae deletion strains, locus YLR357W, strain rsc2, stronger effect = lower value",0.958
same,normalized growth,"S. cerevisiae deletion strains, locus YLR370C, strain arc18, stronger effect = lower value",0.984
same,normalized growth,"S. cerevisiae deletion strains, locus YLR371W, strain rom2, stronger effect = lower value",1
same,normalized growth,"S. cerevisiae deletion strains, locus YLR384C, strain iki3, stronger effect = lower value",0.981
same,normalized growth,"S. cerevisiae deletion strains, locus YLR418C, strain cdc73, stronger effect = lower value",0.921
same,normalized growth,"S. cerevisiae deletion strains, locus YML016C, strain PPZ1, stronger effect = lower value",1
same,normalized growth,"S. cerevisiae deletion strains, locus YML032C, strain rad52, stronger effect = lower value",1
same,normalized growth,"S. cerevisiae deletion strains, locus YML120C, strain ndi1, stronger effect = lower value",0.986
same,normalized growth,"S. cerevisiae deletion strains, locus YML124C, strain tub3, stronger effect = lower value",0.999
same,normalized growth,"S. cerevisiae deletion strains, locus YMR058W, strain fet3, stronger effect = lower value",0.983
same,normalized growth,"S. cerevisiae deletion strains, locus YMR078C, strain ctf18, stronger effect = lower value",0.996
same,normalized growth,"S. cerevisiae deletion strains, locus YMR125W, strain sto1, stronger effect = lower value",0.99
same,normalized growth,"S. cerevisiae deletion strains, locus YMR129W, stronger effect = lower value",0.979
same,normalized growth,"S. cerevisiae deletion strains, locus YMR205C, strain PFK2, stronger effect = lower value",0.924
same,normalized growth,"S. cerevisiae deletion strains, locus YMR223W, strain ubp8, stronger effect = lower value",1
same,normalized growth,"S. cerevisiae deletion strains, locus YMR231W, strain pep5, stronger effect = lower value",0.992
same,normalized growth,"S. cerevisiae deletion strains, locus YMR263W, strain SAP30, stronger effect = lower value",1
same,normalized growth,"S. cerevisiae deletion strains, locus YMR307W, strain GAS1, stronger effect = lower value",0.872
same,normalized growth,"S. cerevisiae deletion strains, locus YNL067W, strain RPL9B, stronger effect = lower value",0.993
same,normalized growth,"S. cerevisiae deletion strains, locus YNL071W, strain lat1, stronger effect = lower value",0.93
same,normalized growth,"S. cerevisiae deletion strains, locus YNL183C, strain NPR1, stronger effect = lower value",0.983
same,normalized growth,"S. cerevisiae deletion strains, locus YNL209W, strain ssb2, stronger effect = lower value",0.995
same,normalized growth,"S. cerevisiae deletion strains, locus YNL233W, strain BNI4, stronger effect = lower value",0.986
same,normalized growth,"S. cerevisiae deletion strains, locus YNL248C, strain rpa49, stronger effect = lower value",0.98
same,normalized growth,"S. cerevisiae deletion strains, locus YNL250W, strain rad50, stronger effect = lower value",1
same,normalized growth,"S. cerevisiae deletion strains, locus YNL271C, strain bni1, stronger effect = lower value",1.02
same,normalized growth,"S. cerevisiae deletion strains, locus YNL298W, strain CLA4, stronger effect = lower value",1.01
same,normalized growth,"S. cerevisiae deletion strains, locus YNL307C, strain MCK1, stronger effect = lower value",0.986
same,normalized growth,"S. cerevisiae deletion strains, locus YNL322C, strain KRE1 (second series), stronger effect = lower value",0.985
same,normalized growth,"S. cerevisiae deletion strains, locus YNR049C, strain mso1, stronger effect = lower value",0.997
same,normalized growth,"S. cerevisiae deletion strains, locus YNR052C, strain pop2, stronger effect = lower value",1.01
same,normalized growth,"S. cerevisiae deletion strains, locus YOL006C, strain TOP1, stronger effect = lower value",0.897
same,normalized growth,"S. cerevisiae deletion strains, locus YOL012C, strain htz1",1.16
same,normalized growth,"S. cerevisiae deletion strains, locus YOL147C, strain pex11, stronger effect = lower value",0.999
same,normalized growth,"S. cerevisiae deletion strains, locus YOR001W, strain rrp6, stronger effect = lower value",0.966
same,normalized growth,"S. cerevisiae deletion strains, locus YOR061W, strain CKA2, stronger effect = lower value",0.998
same,normalized growth,"S. cerevisiae deletion strains, locus YOR069W, strain VPS5, stronger effect = lower value",1.01
same,normalized growth,"S. cerevisiae deletion strains, locus YOR070C, strain gyp1, stronger effect = lower value",0.961
same,normalized growth,"S. cerevisiae deletion strains, locus YOR080W, strain dia2, stronger effect = lower value",0.974
same,normalized growth,"S. cerevisiae deletion strains, locus YOR083W, strain WHI5, stronger effect = lower value",0.98
same,normalized growth,"S. cerevisiae deletion strains, locus YOR106W, strain vam3, stronger effect = lower value",1.02
same,normalized growth,"S. cerevisiae deletion strains, locus YOR136W, strain idh2, stronger effect = lower value",1
same,normalized growth,"S. cerevisiae deletion strains, locus YOR144C, strain elg1, stronger effect = lower value",0.992
same,normalized growth,"S. cerevisiae deletion strains, locus YOR184W, strain ser1, stronger effect = lower value",0.925
same,normalized growth,"S. cerevisiae deletion strains, locus YOR231W, strain MKK1, stronger effect = lower value",1.05
same,normalized growth,"S. cerevisiae deletion strains, locus YOR265W, strain rbl2, stronger effect = lower value",0.989
same,normalized growth,"S. cerevisiae deletion strains, locus YOR270C, strain vph1, stronger effect = lower value",0.939
same,normalized growth,"S. cerevisiae deletion strains, locus YOR290C, strain snf2, stronger effect = lower value",0.989
same,normalized growth,"S. cerevisiae deletion strains, locus YOR316C, strain cot1, stronger effect = lower value",0.999
same,normalized growth,"S. cerevisiae deletion strains, locus YPL051W, strain arl3, stronger effect = lower value",0.941
same,normalized growth,"S. cerevisiae deletion strains, locus YPL055C, strain LGE1, stronger effect = lower value",0.929
same,normalized growth,"S. cerevisiae deletion strains, locus YPL078C, strain atp4, stronger effect = lower value",0.982
same,normalized growth,"S. cerevisiae deletion strains, locus YPL106C, strain sse1, stronger effect = lower value",1
same,normalized growth,"S. cerevisiae deletion strains, locus YPL240C, strain hsp82, stronger effect = lower value",1.01
same,normalized growth,"S. cerevisiae deletion strains, locus YPL241C, strain CIN2, stronger effect = lower value",1
same,normalized growth,"S. cerevisiae deletion strains, locus YPL256C, strain CLN2, stronger effect = lower value",1.05
same,normalized growth,"S. cerevisiae deletion strains, locus YPR119W, strain clb2, stronger effect = lower value",1
same,normalized growth,"S. cerevisiae deletion strains, locus YPR141C, strain kar3, stronger effect = lower value",1
same,normalized growth,"S. cerevisiae deletion strains, locus YPR163C, strain tif3, stronger effect = lower value",1.01
same,normalized growth,"S. cerevisiae deletion strains, locus YPR167C, strain met16, stronger effect = lower value",1
same,normalized growth,"S. cerevisiae deletion strains, strain wtn01, stronger effect = lower value",1.01
same,normalized growth,"S. cerevisiae strains, strain wild type, stronger effect = lower value",0.987
